Read-out in assay [1]: Interleukin-1 alpha (IL1a), IL1A (gene 3552)
The assay can be described thus: BSK_KF3CT_IL1a: BioMAP Diversity Plus: KF3CT Assay for Interleukin-1 alpha (IL1a) Biomarker Activity (AID 2283070). Particulars: primary human keratinocytes with fibroblasts; actives raise or lower the signal. The method in brief:
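Human keratinocyte plus foreskin fibroblast primary co-culture, sampled 24 h after chemical dosing. IL-1a measured by ELISA; responses fitted bidirectionally against DMSO baseline (negative control), so gain or loss of signal both count.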

Read-out in assay [2]: TIMP metallopeptidase inhibitor 2 (TIMP2), TIMP2 (gene 7077)
Kind of assay: BSK_KF3CT_TIMP2: BioMAP Diversity Plus: KF3CT Assay for TIMP metallopeptidase inhibitor 2 (TIMP2) Biomarker Activity (AID 2283071). Particulars: primary human keratinocytes with fibroblasts; actives raise or lower the signal. In short, it runs like this:
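Human primary keratinocyte/foreskin fibroblast co-culture dosed with chemical and sampled at 24 h. TIMP-2 levels quantified by ELISA; bidirectional fitting against DMSO negative control as baseline.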

Read-out in assay [3]: C-C motif chemokine 2 (Homo sapiens) (UniProt P13500)
The assay can be described thus: BSK_KF3CT_MCP1: BioMAP Diversity Plus: KF3CT Assay for Monocyte Chemoattractant Protein 1 (MCP1/CCL2) Biomarker Activity (AID 2283073). Conditions: primary human keratinocytes with fibroblasts; actives raise or lower the signal. In short, it runs like this:
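Human keratinocyte plus foreskin fibroblast primary co-culture exposed to chemical for 24 h. MCP-1 levels measured by ELISA. Bidirectional curve fitting relative to DMSO negative control as baseline.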

Read-out in assay [4]: Matrix Metallopeptidase 9 (MMP9), MMP9 (gene 4318)
Kind of assay: BSK_KF3CT_MMP9: BioMAP Diversity Plus: KF3CT Assay for Matrix Metallopeptidase 9 (MMP9) Biomarker Activity (AID 2283074).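 On AC50: MMP9 protein level quantified by ELISA in the co-culture.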 Conditions: primary human keratinocytes with fibroblasts; actives raise or lower the signal. The method in brief: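 Keratinocyte plus foreskin fibroblast human primary skin co-culture was dosed with chemical and MMP-9 was quantified by ELISA 24 h later. Bidirectional curve fitting used DMSO as negative control and activity baseline.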

Read-out in assay [5]: CD40, CD40 (gene 958)
Kind of assay: BSK_LPS_CD40: BioMAP Diversity Plus: LPS Assay for CD40 Biomarker Activity (AID 2283076). Particulars: primary human HUVEC with PBMC; actives raise or lower the signal. In short, it runs like this: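 Primary human umbilical vein endothelial cells co-cultured with peripheral blood mononuclear cells, LPS-stimulated, were dosed with chemical and read 24 h later. CD40 levels were measured by ELISA and fitted bidirectionally against DMSO as negative control and baseline.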

Read-out in assay [6]: E-selectin (Homo sapiens) (UniProt P16581)
The assay can be described thus: BSK_LPS_Eselectin: BioMAP Diversity Plus: LPS Assay for Eselectin Biomarker Activity (AID 2283077). Conditions: primary human HUVEC with PBMC; actives raise or lower the signal. In short, it runs like this:
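Human umbilical vein endothelial cells co-cultured with peripheral blood mononuclear cells under LPS stimulation; E-selectin measured by ELISA 24 h after chemical dosing. Activity fitted bidirectionally against DMSO as negative control and baseline.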

Read-out in assay [7]: Interleukin-8 (IL8), CXCL8 (gene 3576)
Kind of assay: BSK_LPS_IL8: BioMAP Diversity Plus: LPS Assay for Interleukin-8 (IL8) Biomarker Activity (AID 2283078). Particulars: primary human HUVEC with PBMC; actives raise or lower the signal. The method in brief:
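Human umbilical vein endothelial cells co-cultured with PBMC were stimulated with LPS; IL-8 levels were measured by ELISA 24 h after chemical dosing. Activity was fitted bidirectionally against DMSO as negative control and baseline.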

Assay [8] in a line: BSK_LPS_SRB: Viability Assessment in the BioMAP Diversity Plus: LPS Assay (AID 2283079).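 Further: total protein by sulforhodamine B absorbance as a cytotoxicity measure; measured one day after compound addition.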 Conditions: primary human HUVEC with PBMC. In short, it runs like this: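 Human umbilical vein endothelial cells co-cultured with PBMC (LPS system) were dosed for 24 h. Total protein was stained with 0.1% sulforhodamine B after 10% TCA fixation, read at 560 nm, and fitted bidirectionally against DMSO baseline.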

Read-out in assay [9]: Interleukin-1 alpha (IL1a), IL1A (gene 3552)
Kind of assay: BSK_LPS_IL1a: BioMAP Diversity Plus: LPS Assay for Interleukin-1 alpha (IL1a) Biomarker Activity (AID 2283080). Conditions: primary human HUVEC with PBMC; actives raise or lower the signal. In short, it runs like this:
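Human umbilical vein endothelial cells co-cultured with peripheral blood mononuclear cells were LPS-stimulated and exposed to test chemicals for 24 h. IL-1 alpha was quantified by ELISA, with bidirectional curve fitting against DMSO as the negative control and baseline.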

Read-out in assay [10]: Monocyte Chemoattractant Protein-1 (MCP1), CCL2 (gene 6347)
The assay can be described thus: BSK_LPS_MCP1: BioMAP Diversity Plus: LPS Assay for Monocyte Chemoattractant Protein-1 (MCP1) Biomarker Activity (AID 2283081).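 On AC50: secreted MCP-1 protein quantified by ELISA in culture supernatant.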 Particulars: primary human HUVEC with PBMC; actives raise or lower the signal. In short, it runs like this: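 HUVEC plus PBMC co-culture (human primary cells, LPS system) exposed to test chemical for 24 h; MCP-1 measured by ELISA. Bidirectional curve fitting against DMSO baseline; parallel SRB total-protein staining flags overt cytotoxicity.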

Assay [11] in a line: BSK_LPS_PGE2: BioMAP Diversity Plus: LPS Assay for Prostaglandin E2 (PGE2) Biomarker Activity (AID 2283082). Conditions: primary human HUVEC with PBMC; actives raise or lower the signal. In short, it runs like this: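 HUVEC plus PBMC co-culture stimulated with LPS; secreted PGE2 quantified by ELISA 24 h after chemical dosing. Activity fitted bidirectionally against DMSO as negative control and baseline; parallel SRB total-protein staining served as cytotoxicity check.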

Read-out in assay [12]: Macrophage colony-stimulating factor (MCSF), CSF1 (gene 1435)
Kind of assay: BSK_LPS_MCSF: BioMAP Diversity Plus: LPS Assay for Macrophage colony-stimulating factor (MCSF) Biomarker Activity (AID 2283083). Conditions: primary human HUVEC with PBMC; actives raise or lower the signal. The method in brief: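 Human umbilical vein endothelial cells co-cultured with peripheral blood mononuclear cells were exposed to compound for 24 h. M-CSF levels were measured by ELISA, and bidirectional curve fitting used DMSO as the negative control and baseline.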

Read-out in assay [13]: Tissue Factor, F3 (gene 2152)
Kind of assay: BSK_LPS_TissueFactor: BioMAP Diversity Plus: LPS Assay for Tissue Factor Biomarker Activity (AID 2283084). Particulars: primary human HUVEC with PBMC; actives raise or lower the signal. The method in brief:
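Human umbilical vein endothelial cells co-cultured with peripheral blood mononuclear cells were dosed and stimulated with LPS. Cell-surface CD142 was quantified by ELISA at 24 h. Activity was fitted bidirectionally against DMSO baseline.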

Read-out in assay [14]: Tumor necrosis factor (Homo sapiens) (UniProt P01375)
Kind of assay: BSK_LPS_TNFa: BioMAP Diversity Plus: LPS Assay for Tumour Necrosis Factor alpha (TNFa) Biomarker Activity (AID 2283085).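 On AC50: TNFa protein level quantified by ELISA in the co-culture.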 Particulars: primary human HUVEC with PBMC; actives raise or lower the signal. The method in brief:
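Human umbilical vein endothelial cells co-cultured with PBMC were exposed to test chemical and TNFa measured by ELISA 24 h after dosing. Bidirectional curve fitting was done relative to DMSO as negative control and baseline.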

Read-out in assay [15]: Vascular cell adhesion molecule 1 (VCAM1), VCAM1 (gene 7412)
Kind of assay: BSK_LPS_VCAM1: BioMAP Diversity Plus: LPS Assay for Vascular cell adhesion molecule 1 (VCAM1) Biomarker Activity (AID 2283086). Conditions: primary human HUVEC with PBMC; actives raise or lower the signal. The method in brief:
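Human umbilical vein endothelial cells co-cultured with peripheral blood mononuclear cells under LPS stimulation were exposed to test chemical for 24 h. VCAM-1 levels were then measured by ELISA, with bidirectional curve fitting relative to DMSO as negative control and baseline.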

Read-out in another assay: CD38, CD38 (gene 952)
Kind of assay: BSK_SAg_CD38: BioMAP Diversity Plus: SAg Assay for CD38 Biomarker Activity (AID 2283087). Particulars: primary human HUVEC with PBMC; actives raise or lower the signal. In short, it runs like this:
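Fluorescence ELISA of cell-surface CD38 served as the read-out, with either increase or decrease fitted against DMSO controls. Cells were a human umbilical vein endothelium plus PBMC co-culture under SEB/TSST-1 stimulation, measured 24 h after dosing.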

Read-out in assay [16]: CD40, CD40 (gene 958)
The assay can be described thus: BSK_SAg_CD40: BioMAP Diversity Plus: SAg Assay for CD40 Biomarker Activity (AID 2283088). Conditions: primary human HUVEC with PBMC; actives raise or lower the signal. In short, it runs like this: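 Human umbilical vein endothelial cells co-cultured with PBMC; CD40 levels measured by ELISA with fluorescence read-out 24 h after chemical dosing. Gain or loss of signal fitted bidirectionally against DMSO baseline.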

Read-out in another assay: CD69, CD69 (gene 969)
Kind of assay: BSK_SAg_CD69: BioMAP Diversity Plus: SAg Assay for CD69 Biomarker Activity (AID 2283089).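 On AC50: cell surface CD69 protein quantified by ELISA with fluorescence detection.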 Particulars: primary human HUVEC with PBMC; actives raise or lower the signal. In short, it runs like this:
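Values derive from bidirectional fitting relative to DMSO vehicle. Cells: umbilical vein endothelium plus peripheral blood mononuclear cells, treated 24 h before fluorescent ELISA for CD69.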

Where “and” joins values, the source holds several entries; their conditions need not be identical. Identical values can stand only once. The source holds several records for some structures; these can differ, active in one and inactive in another. Calls of active or inactive are those of the source. How the source made its calls: active means hit-call score of the fitted dose curve at least 0.9, where 1 is the maximum; inactive means score below 0.9.

Sequence of Tumor necrosis factor (Homo sapiens) (P01375 whole entry, looked up): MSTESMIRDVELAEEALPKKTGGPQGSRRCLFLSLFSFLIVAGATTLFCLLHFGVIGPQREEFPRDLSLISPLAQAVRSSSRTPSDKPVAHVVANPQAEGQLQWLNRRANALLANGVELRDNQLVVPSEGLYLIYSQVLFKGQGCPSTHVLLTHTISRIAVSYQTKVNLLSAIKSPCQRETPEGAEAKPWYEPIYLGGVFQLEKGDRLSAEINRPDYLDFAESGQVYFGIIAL
Sequence of E-selectin (Homo sapiens) (P16581 whole entry, looked up): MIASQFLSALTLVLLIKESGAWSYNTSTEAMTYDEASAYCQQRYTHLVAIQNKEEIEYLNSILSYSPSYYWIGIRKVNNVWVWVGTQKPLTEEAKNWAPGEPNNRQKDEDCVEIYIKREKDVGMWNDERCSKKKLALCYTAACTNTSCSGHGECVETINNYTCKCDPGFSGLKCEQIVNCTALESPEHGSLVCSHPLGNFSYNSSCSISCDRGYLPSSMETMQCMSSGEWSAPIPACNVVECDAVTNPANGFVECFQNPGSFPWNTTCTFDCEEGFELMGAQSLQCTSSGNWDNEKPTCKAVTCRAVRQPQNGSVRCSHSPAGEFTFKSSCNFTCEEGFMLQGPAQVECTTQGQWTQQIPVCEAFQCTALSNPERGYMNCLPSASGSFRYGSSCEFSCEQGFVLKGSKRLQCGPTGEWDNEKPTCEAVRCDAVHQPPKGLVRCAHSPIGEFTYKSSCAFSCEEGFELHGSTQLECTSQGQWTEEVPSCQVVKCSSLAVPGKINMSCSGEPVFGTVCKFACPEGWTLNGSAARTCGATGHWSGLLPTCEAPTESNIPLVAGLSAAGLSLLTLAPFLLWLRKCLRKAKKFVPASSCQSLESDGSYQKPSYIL

For the compound `NC(=O)C(F)(F)C(F)(F)C(F)(F)C(F)(F)C(F)(F)C(F)(F)C(F)(F)F`, the outcome is “inactive” in [1]; “inactive” in assay [2]; “inactive” in assay [3]; “inactive” in [4]; “inactive” with CD40, CD40 (gene 958) [5]; “inactive” in [6]. Also, the outcome in assay [7], in [8], in [9], in assay [10], in assay [11] and in [12] was inactive. In addition, the outcome was “inactive” in assay [13]; “inactive” in assay [14]; “inactive” in assay [15]; “inactive” in the assay with CD38, CD38 (gene 952); “inactive” with CD40, CD40 (gene 958) [16]; “inactive” in the assay with CD69, CD69 (gene 969).

Turning to `OCC(F)(F)C(F)(F)C(F)(F)C(F)(F)C(F)(F)C(F)(F)CO`, the outcome in assay [1] is “inactive”; in assay [2], “inactive”; in [3], “inactive”; in assay [4], “inactive”; with CD40, CD40 (gene 958) [5], “inactive”; in assay [6], “inactive”. Moreover, the result in assay [7], in assay [8], in assay [9], in [10], in [11] and in [12] was inactive. For the same compound, the outcome was “inactive” in [13]; “inactive” in assay [14]; “inactive” in [15]; “inactive” with CD38, CD38 (gene 952); “inactive” with CD40, CD40 (gene 958) [16]; “inactive” in the assay with CD69, CD69 (gene 969). Further, the half-maximal activity concentration (AC50) in [14] was 1.9 µM (active).

Turning to `OCCCC(F)(F)C(F)(F)C(F)(F)C(F)(F)C(F)(F)C(F)(F)C(F)(F)C(F)(F)F`, the half-maximal activity concentration (AC50) in assay [1] was 11 µM (active) and 8.25 µM (active); in assay [2], 14.5 µM (active) and 8.21 µM (active); in [3] it was 11 µM (active) and 8.31 µM (active); in assay [4], 9.36 µM (active) and 10.8 µM (active); with CD40, CD40 (gene 958) [5], 34.7 µM (active) and 32.9 µM (active); in [6] it was 15.3 µM (active) and 30 µM (active). Also, the AC50 in assay [7] was 45.9 µM (active) and 42.5 µM (active); in [8] it was 41.5 µM (active) and 45.7 µM (active); in [9], 30 µM (active) and 6.25 µM (active); in assay [10], 29.9 µM (active) and 44.8 µM (active); in assay [12], 44.2 µM (active) and 22.5 µM (active); in [13], 39.3 µM (active) and 23.2 µM (active). In addition, the AC50 is 29.7 µM (active) and 19.9 µM (active) in assay [14]; 41.4 µM (active) and 23.6 µM (active) in assay [15]; 44.8 µM (active) and 26 µM (active) in the assay with CD38, CD38 (gene 952); 43.8 µM (active) and 45.5 µM (active) with CD40, CD40 (gene 958) [16]; 45.5 µM (active) and 46.7 µM (active) with CD69, CD69 (gene 969). Besides, the outcome in assay [11] was inactive.

As to `NC(=O)C(F)(F)C(F)(F)C(F)(F)C(F)(F)C(N)=O`, the outcome in assay [1] was “inactive”; in assay [2] it was “inactive”; in [3], “inactive”; in [4] it was “inactive”; with CD40, CD40 (gene 958) [5], “inactive”; in assay [6] it was “inactive”. Besides, the result in assay [7], in [8], in assay [9], in assay [10], in assay [11] and in assay [12] was inactive. In addition, the outcome was “inactive” in assay [13]; “inactive” in [14]; “inactive” in [15]; “inactive” in the assay with CD38, CD38 (gene 952); “inactive” with CD40, CD40 (gene 958) [16]; “inactive” with CD69, CD69 (gene 969). Besides, in assay [12], the half-maximal activity concentration (AC50) was 393 nM (active).

In the case of `CO[Si](C)(CCC(F)(F)C(F)(F)C(F)(F)C(F)(F)C(F)(F)C(F)(F)F)OC`, the outcome in assay [1] was “inactive”; in assay [2] it was “inactive”; in assay [3] it was “inactive”; in assay [4] it was “inactive”; in the assay with CD40, CD40 (gene 958) [5], “inactive”; in assay [6], “inactive”. Further, the result in assay [7], in [8], in [9], in [10], in assay [11] and in [12] was inactive. Also, the outcome in assay [13] is “inactive”; in assay [14], “inactive”; in assay [15], “inactive”; with CD38, CD38 (gene 952) it was “inactive”; in the assay with CD40, CD40 (gene 958) [16] it was “inactive”; in the assay with CD69, CD69 (gene 969) it was “inactive”.

The term AC50 denotes the concentration giving half of the maximal activity seen.

The values above are taken from PubChem BioAssay (EPA / NIEHS).
